# Measured values: PubChem BioAssay (Tox21)
# Records with an inconclusive call do not appear. Where a call stands in place of a potency, no number is given. Values without a mark were called inactive. Calls of active or inactive are those of the source. Unless noted, calls come from the whole dose curve; as a rule, active = well fitted curve in the direction sought with a large enough effect in the repeat runs; inconclusive = weak or mixed curves; inactive = no such curve, though single readings can be large; an effect the other way counts as inactive or inconclusive.
# Experiments:
# [1] = qHTS assay to identify aromatase inhibitors - cell viability counter screen (AID 743084);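 note: cells stimulated with testosterone during compound exposure; nearly all actives have a fitted effect of over 55% in size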
# [2] = target: Aryl hydrocarbon receptor (Homo sapiens) (UniProt P35869); assay: qHTS assay to identify small molecule that activate the aryl hydrocarbon receptor (AhR) signaling pathway (AID 743085); note: nearly all actives have a fitted effect of over 15% in size; note: potency is the fitted concentration of half-maximal effect;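 for activation: HG2L7.5c1 human HepG2 liver cells with stably integrated DRE-driven firefly reporter; series mostly up to about 70 µM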
# Aryl hydrocarbon receptor (Homo sapiens), sequence (P35869 whole entry, looked up): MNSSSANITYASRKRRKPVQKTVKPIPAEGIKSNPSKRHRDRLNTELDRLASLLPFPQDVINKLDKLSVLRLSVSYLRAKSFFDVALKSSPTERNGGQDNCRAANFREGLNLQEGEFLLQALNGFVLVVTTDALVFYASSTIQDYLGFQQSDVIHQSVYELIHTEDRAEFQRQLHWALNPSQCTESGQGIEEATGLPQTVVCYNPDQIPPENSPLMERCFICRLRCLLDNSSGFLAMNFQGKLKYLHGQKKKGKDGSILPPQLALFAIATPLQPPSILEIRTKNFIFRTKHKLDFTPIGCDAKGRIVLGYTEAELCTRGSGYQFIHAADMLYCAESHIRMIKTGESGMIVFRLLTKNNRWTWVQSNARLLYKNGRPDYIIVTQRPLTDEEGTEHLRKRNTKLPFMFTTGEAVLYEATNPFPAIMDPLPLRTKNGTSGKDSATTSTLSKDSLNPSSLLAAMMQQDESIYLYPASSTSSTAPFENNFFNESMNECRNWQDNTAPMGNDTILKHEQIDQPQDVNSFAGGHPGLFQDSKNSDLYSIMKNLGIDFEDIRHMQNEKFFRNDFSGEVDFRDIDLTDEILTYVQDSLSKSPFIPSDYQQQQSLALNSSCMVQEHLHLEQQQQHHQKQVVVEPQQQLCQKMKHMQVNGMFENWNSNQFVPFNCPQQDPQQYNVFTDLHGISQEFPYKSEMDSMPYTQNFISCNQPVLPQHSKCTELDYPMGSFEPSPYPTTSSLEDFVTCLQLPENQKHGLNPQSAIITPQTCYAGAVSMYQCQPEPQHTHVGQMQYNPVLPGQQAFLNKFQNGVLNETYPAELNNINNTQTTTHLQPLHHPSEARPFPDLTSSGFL
# How it was run: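 HepG2 cells stably carrying a 20-DRE firefly luciferase reporter (HG2L7.5c1) treated with compound for 24 hr at 37C. Luciferase read by ONE-Glo luminescence, with CellTiter-Fluor viability read first.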
# [3] = qHTS assay to identify small molecule that activate the aryl hydrocarbon receptor (AhR) signaling pathway - cell viability counter screen (AID 743086);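 note: HepG2 liver cells carrying the AhR DRE luciferase reporter; series mostly up to about 70 µM; nearly all actives have a fitted effect of over 45% in size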
# How it was run: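 HepG2-AhR-luc (HG2L7.5c1) cells, 4000/well, treated 24 h at 37 C with compound; viability measured as CellTiter-Fluor fluorescence after 30 min in the same wells as the luciferase read.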
# [4] = target: Peroxisome proliferator-activated receptor gamma (Homo sapiens) (UniProt P37231); assay: qHTS assay to identify small molecule agonists of the peroxisome proliferator-activated receptor gamma (PPARg) signaling pathway (AID 743094; active = well fitted activation curve with a large enough effect in the signal ratio in the repeat runs, not every such curve was filed as active; the % refers to the signal ratio; note: potency is the fitted concentration of half-maximal effect)
# Peroxisome proliferator-activated receptor gamma (Homo sapiens), sequence (P37231 whole entry, looked up): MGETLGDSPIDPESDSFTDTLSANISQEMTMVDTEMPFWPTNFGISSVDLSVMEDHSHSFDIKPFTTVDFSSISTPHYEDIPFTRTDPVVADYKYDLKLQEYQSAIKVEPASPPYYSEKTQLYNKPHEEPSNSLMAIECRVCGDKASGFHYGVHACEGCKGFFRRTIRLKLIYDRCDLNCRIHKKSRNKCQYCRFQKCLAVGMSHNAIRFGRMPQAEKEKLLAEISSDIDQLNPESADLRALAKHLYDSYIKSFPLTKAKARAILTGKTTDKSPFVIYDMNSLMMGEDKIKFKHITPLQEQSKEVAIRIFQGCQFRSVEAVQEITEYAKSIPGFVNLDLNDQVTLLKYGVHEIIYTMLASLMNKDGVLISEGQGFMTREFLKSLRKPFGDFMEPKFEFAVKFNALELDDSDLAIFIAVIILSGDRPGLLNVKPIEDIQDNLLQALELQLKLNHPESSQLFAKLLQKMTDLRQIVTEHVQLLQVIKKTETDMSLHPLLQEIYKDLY
# How it was run: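 GeneBLAzer PPARg UAS-bla HEK293H cells carrying a stably integrated beta-lactamase reporter were pre-incubated 5 h at 37C, then exposed to compounds in DMSO for 17 h at 37C; LiveBLAzer B/G FRET substrate was added for 1 h at room temperature and fluorescence read.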
# [5] = target: Peroxisome proliferator-activated receptor gamma (Homo sapiens) (UniProt P37231); assay: qHTS assay to identify small molecule antagonists of the peroxisome proliferator-activated receptor gamma (PPARg) signaling pathway (AID 743191; calls by dose curve; note: series mostly up to about 63 µM; nearly all actives have a fitted effect of over 30% in size)
# How it was run: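 GeneBLAzer PPARg UAS-bla HEK293H cells, 5 h post-plating, exposed to compounds 17 h at 37C. LiveBLAzer B/G FRET substrate added for 1 h at room temperature; beta-lactamase reporter read by fluorescence intensity.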
# [6] = qHTS assay to identify small molecule antagonists of the peroxisome proliferator-activated receptor gamma (PPARg) signaling pathway - cell viability counter screen (AID 743194); note: nearly all actives have a fitted effect of over 55% in size
# How it was run: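 Cytotoxicity counter screen in PPARg-bla HEK293H cells, same wells as reporter assay. Compounds plus 50 nM rosiglitazone (final) for 17 h at 37 C, then viability read by CellTiter-Glo luminescence.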
# [7] = qHTS assay for small molecule agonists of the antioxidant response element (ARE) signaling pathway (AID 743202; active = well fitted activation curve with a large enough effect in the signal ratio in the repeat runs, not every such curve was filed as active; the % refers to the signal ratio; note: potency is the fitted concentration of half-maximal effect)
# How it was run: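 ARE-bla HepG2 cells (beta-lactamase reporter under the antioxidant response element), plated 5 hours, then exposed to compounds 16 hours at 37 C. LiveBLAzer B/G FRET substrate added for 2 hours at room temperature; fluorescence intensity read.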
# [8] = qHTS assay for small molecule agonists of the antioxidant response element (ARE) signaling pathway - cell viability counter screen (AID 743203; calls by dose curve; note: nearly all actives have a fitted effect of over 55% in size)
# How it was run: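 CellSensor ARE-bla HepG2 cells, 2,000 per well, rested 5 hrs at 37C/5% CO2, then exposed to compound in DMSO for 16 hrs; viability read as CellTiter-Glo luminescence after 30 min at room temperature, in the reporter wells.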
# [9] = qHTS assay for small molecule activators of the heat shock response signaling pathway - cell viability counter screen (AID 743209); note: nearly all actives have a fitted effect of over 50% in size
# How it was run: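 CellSensor HSE-bla HeLa cells, plated overnight at 37 C/5% CO2, were exposed to compounds in DMSO for 5 h at 37 C. Viability was then read in the same wells by CellTiter-Glo luminescence after 30 min at room temperature.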
# [10] = qHTS assay for small molecule activators of the heat shock response signaling pathway (AID 743210; active = well fitted activation curve with a large enough effect in the signal ratio in the repeat runs, with a control signal flat, not every such curve was filed as active; the % refers to the signal ratio; note: series mostly up to about 63 µM)
# How it was run: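 HSE-bla HeLa cells (beta-lactamase reporter under heat shock response elements), plated overnight, then exposed to compounds 5 h at 37 C; LiveBLAzer B/G FRET substrate added, 2.5 h at room temperature, fluorescence intensity read.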
# [11] = qHTS assay to identify small molecule agonists of the peroxisome proliferator-activated receptor delta (PPARd) signaling pathway - cell viability counter screen (AID 743211); note: nearly all actives have a fitted effect of over 55% in size
# How it was run: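 PPARd-bla HEK293H cells (3000/well) were pre-incubated 5 h at 37 C, then exposed to compound for 17 h at 37 C. After 2 h with LiveBLAzer substrate, CellTiter-Glo was added to the same wells; luminescence read after 30 min at room temperature.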
# [12] = target: Peroxisome proliferator-activated receptor delta (Homo sapiens) (UniProt Q03181); assay: qHTS assay to identify small molecule agonists of the peroxisome proliferator-activated receptor delta (PPARd) signaling pathway (AID 743212; calls by dose curve)
# Peroxisome proliferator-activated receptor delta (Homo sapiens), sequence (Q03181 whole entry, looked up): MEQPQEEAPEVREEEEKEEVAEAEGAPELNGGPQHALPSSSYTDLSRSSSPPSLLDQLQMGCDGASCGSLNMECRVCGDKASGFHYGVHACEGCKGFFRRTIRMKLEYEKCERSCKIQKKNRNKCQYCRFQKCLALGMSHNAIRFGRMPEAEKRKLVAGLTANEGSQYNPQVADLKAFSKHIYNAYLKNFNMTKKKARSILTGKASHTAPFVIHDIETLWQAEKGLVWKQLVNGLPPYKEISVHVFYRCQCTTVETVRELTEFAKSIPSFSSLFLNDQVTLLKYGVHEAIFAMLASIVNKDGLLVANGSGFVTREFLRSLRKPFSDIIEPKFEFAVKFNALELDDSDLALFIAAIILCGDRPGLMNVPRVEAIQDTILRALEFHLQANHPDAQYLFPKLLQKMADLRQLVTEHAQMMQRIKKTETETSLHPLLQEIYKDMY
# How it was run: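 GeneBLAzer UAS-bla HEK293H cells carrying a PPARδ construct were exposed to compounds at 37 °C. Beta-lactamase activity was read by FRET fluorescence after 2 h at room temperature with LiveBLAzer B/G substrate.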
# [13] = target: Peroxisome proliferator-activated receptor delta (Homo sapiens) (UniProt Q03181); assay: qHTS assay to identify small molecule antagonists of the peroxisome proliferator-activated receptor delta (PPARd) signaling pathway (AID 743215; active = well fitted inhibition curve with a large enough effect in the signal ratio in the repeat runs, not every such curve was filed as active; the % refers to the signal ratio;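 note: cells stimulated with agonist L165041 at 300 nM final during compound exposure; series mostly up to about 62 µM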)
# How it was run: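 PPARd UAS-bla HEK293H cells were pre-incubated 5 h at 37 C, then given test compounds in DMSO plus agonist L165041 (300 nM final). After 17 h at 37 C, beta-lactamase FRET substrate was added; fluorescence read after 2 h at room temperature.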
# [14] = qHTS assay to identify small molecule agonists of the farnesoid-X-receptor (FXR) signaling pathway - cell viability counter screen (AID 743218); note: nearly all actives have a fitted effect of over 45% in size
# How it was run: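 FXR-UAS-bla HEK 293T cells, plated 5 h at 37 C, were exposed to compounds for 16 h at 37 C. CellTiter-Glo was then added to the same wells as the bla readout; luminescence read after 30 min at room temperature.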
# [15] = qHTS assay to identify small molecule antagonists of the farnesoid-X-receptor (FXR) signaling pathway - cell viability counter screen (AID 743221; active = well fitted cell-killing curve with a large enough effect in the repeat runs, not every such curve was filed as active; note: nearly all actives have a fitted effect of over 50% in size)
# How it was run: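 GeneBLAzer FXR-UAS-bla HEK 293T cells, compound plus chenodeoxycholic acid (50 uM final), 16 h at 37 C. CellTiter-Glo added to the same wells after the beta-lactamase read; luminescence read after 30 min at room temperature as viability.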
# [16] = target: Vitamin D3 receptor (Homo sapiens) (UniProt P11473); assay: qHTS assay to identify small molecule agonists of the vitamin D receptor (VDR) signaling pathway (AID 743222; calls by dose curve)
# Vitamin D3 receptor (Homo sapiens), sequence (P11473 whole entry, looked up): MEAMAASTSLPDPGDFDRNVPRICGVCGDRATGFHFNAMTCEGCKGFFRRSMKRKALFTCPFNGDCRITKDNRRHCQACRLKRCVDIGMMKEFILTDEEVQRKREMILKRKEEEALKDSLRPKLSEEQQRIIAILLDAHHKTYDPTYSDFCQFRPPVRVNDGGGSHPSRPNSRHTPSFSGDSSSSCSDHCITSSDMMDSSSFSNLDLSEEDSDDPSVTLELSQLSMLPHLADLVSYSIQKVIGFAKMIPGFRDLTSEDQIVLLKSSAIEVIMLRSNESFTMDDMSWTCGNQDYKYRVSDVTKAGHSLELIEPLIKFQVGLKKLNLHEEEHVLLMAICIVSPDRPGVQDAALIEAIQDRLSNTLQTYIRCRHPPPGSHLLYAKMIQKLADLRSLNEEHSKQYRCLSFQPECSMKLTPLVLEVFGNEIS
# How it was run: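 VDR-bla cells were plated 4 h at 37C/5% CO2, then exposed to compounds in DMSO for 16 h. After LiveBLAzer B/G FRET substrate addition and 2 h at room temperature, beta-lactamase reporter fluorescence was read.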
# [17] = qHTS assay to identify small molecule antagonists of the peroxisome proliferator-activated receptor delta (PPARd) signaling pathway - cell viability counter screen (AID 743213); note: nearly all actives have a fitted effect of over 50% in size
# How it was run: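 HEK293H PPARd UAS-bla cells, 5 h pre-incubation, compound + L165041 300 nM final, 17 h 37 C; B/G FRET substrate 2 h RT; then CellTiter-Glo 30 min RT, luminescence.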
# [18] = target: Bile acid receptor (Homo sapiens) (UniProt Q96RI1); assay: qHTS assay to identify small molecule antagonists of the farnesoid-X-receptor (FXR) signaling pathway (AID 743217; active = well fitted inhibition curve with a large enough effect in the signal ratio in the repeat runs, not every such curve was filed as active; the % refers to the signal ratio)
# Bile acid receptor (Homo sapiens), sequence (Q96RI1 whole entry, looked up): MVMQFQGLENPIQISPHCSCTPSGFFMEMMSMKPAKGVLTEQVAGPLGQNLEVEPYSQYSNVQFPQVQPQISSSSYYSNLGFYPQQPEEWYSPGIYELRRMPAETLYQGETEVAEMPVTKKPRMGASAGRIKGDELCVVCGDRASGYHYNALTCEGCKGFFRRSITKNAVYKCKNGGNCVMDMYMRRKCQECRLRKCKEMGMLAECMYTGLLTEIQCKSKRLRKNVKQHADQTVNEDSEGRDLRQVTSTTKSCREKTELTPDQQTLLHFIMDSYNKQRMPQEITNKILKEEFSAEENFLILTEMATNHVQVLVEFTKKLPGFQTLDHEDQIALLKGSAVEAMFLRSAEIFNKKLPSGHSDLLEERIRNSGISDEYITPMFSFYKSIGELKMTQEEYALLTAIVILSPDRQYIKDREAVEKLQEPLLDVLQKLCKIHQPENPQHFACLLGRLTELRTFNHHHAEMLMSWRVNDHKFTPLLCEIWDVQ
# How it was run: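 FXR-UAS-bla HEK 293T cells pre-incubated 5 h at 37 °C, then exposed to compounds with chenodeoxycholic acid (50 uM final) for 16 h at 37 °C. Beta-lactamase reporter read by LiveBLAzer B/G FRET substrate fluorescence after 2 h at room temperature.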
# [19] = target: Bile acid receptor (Homo sapiens) (UniProt Q96RI1); assay: qHTS assay to identify small molecule agonists of the farnesoid-X-receptor (FXR) signaling pathway (AID 743220; active = well fitted activation curve with a large enough effect in the signal ratio in the repeat runs, not every such curve was filed as active; the % refers to the signal ratio)
# How it was run: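 Beta-lactamase reporter under UAS control in GeneBLAzer FXR HEK 293T cells (5000/well) measured with LiveBLAzer FRET substrate after 2 h at room temperature. Compound exposure lasted 16 h at 37C.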
# [20] = target: Vitamin D3 receptor (Homo sapiens) (UniProt P11473); assay: qHTS assay to identify small molecule antagonists of the vitamin D receptor (VDR) signaling pathway (AID 743223; active = well fitted inhibition curve with a large enough effect in the signal ratio in the repeat runs, not every such curve was filed as active; the % refers to the signal ratio)
# How it was run: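 VDR-bla cells were treated with compound plus 3 nM final 1alpha,25-dihydroxyvitamin D3 for 16 h at 37C. Beta-lactamase reporter read by B/G FRET substrate fluorescence after 2 h at room temperature. qHTS format.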
SMILES,Potency [1],Potency [2],Potency [3],Potency [4],Potency [5],Potency [6],Potency [7],Potency [8],outcome [9],outcome [10],Potency [11],Potency [12],outcome [13],Potency [14],Potency [15],outcome [16],Potency [17],outcome [18],outcome [19],outcome [20]
O=[N+]([O-])c1cccc(I)c1,inactive,inactive,inactive,inactive,inactive,inactive,inactive,inactive,inactive,inactive,inactive,inactive,inactive,inactive,inactive,inactive,–,–,–,–
O=S(=O)(O)c1cc(Cl)c(Cl)cc1Cl,inactive,inactive,inactive,inactive,inactive,inactive,–,inactive,inactive,inactive,inactive,inactive,inactive,inactive,inactive,inactive,–,–,–,–
CCc1ccc(C(=O)C(C)CN2CCCCC2)cc1 (stereo unspecified),inactive,inactive,inactive,inactive,inactive,inactive,23.7 µM (active),inactive,inactive,inactive,inactive,–,inactive,–,inactive,inactive,inactive,–,–,–
Cc1ccccc1CCO,inactive,inactive,inactive,inactive,inactive,inactive,inactive,inactive,–,inactive,inactive,inactive,inactive,–,inactive,inactive,–,inactive,inactive,inactive
O=C1C=CCCC1,inactive,inactive,inactive,inactive,inactive,inactive,inactive,inactive,inactive,inactive,inactive,inactive,inactive,inactive,inactive,–,inactive,inactive,inactive,–
C[C@@H](O)[C@H]1C(=O)N2C(C(=O)O)=C(S[C@@H]3CN[C@H](CNS(N)(=O)=O)C3)[C@H](C)[C@H]12,inactive,inactive,inactive,inactive,inactive,inactive,inactive,inactive,inactive,inactive,inactive,inactive,inactive,–,inactive,–,inactive,inactive,inactive,–
OCCOc1cccc(OCCO)c1,inactive,inactive,inactive,inactive,inactive,inactive,inactive,inactive,inactive,–,inactive,inactive,inactive,inactive,inactive,inactive,inactive,–,–,–
COc1cc(C)c(Cc2cnc(N)nc2N)cc1OC,inactive,inactive,inactive,inactive,–,inactive,inactive,inactive,inactive,inactive,inactive,inactive,inactive,inactive,inactive,–,inactive,–,–,–
CCCCOc1ccc(N)cc1,inactive,inactive,inactive,inactive,–,inactive,inactive,inactive,inactive,inactive,inactive,inactive,inactive,–,inactive,inactive,inactive,inactive,inactive,inactive
Cc1cc(C)n(CO)n1,inactive,inactive,inactive,inactive,–,inactive,inactive,inactive,inactive,inactive,inactive,–,inactive,inactive,inactive,inactive,inactive,inactive,inactive,–
CC(C)(C)N,inactive,inactive,inactive,inactive,–,inactive,inactive,inactive,inactive,inactive,inactive,inactive,inactive,inactive,inactive,inactive,inactive,–,–,inactive
O=C(O)c1cc(C(=O)O)cc([N+](=O)[O-])c1,inactive,inactive,inactive,inactive,–,inactive,inactive,inactive,inactive,inactive,inactive,–,–,inactive,inactive,inactive,inactive,–,–,–
CCc1ccc2c(c1)C(=O)c1ccccc1C2=O,inactive,27.3 µM (active),inactive,inactive,–,inactive,34.4 µM (active),inactive,inactive,inactive,inactive,–,–,–,inactive,inactive,inactive,–,–,–
CCCCCCCCCC(C)C=O (stereo unspecified),inactive,inactive,inactive,19.5 µM (active),–,inactive,–,–,inactive,–,inactive,–,–,inactive,inactive,inactive,inactive,inactive,inactive,inactive
Cc1ccc(S(=O)(=O)NC(=O)NC2CCCC2)cc1,inactive,inactive,inactive,inactive,inactive,–,inactive,inactive,inactive,inactive,inactive,inactive,–,inactive,inactive,inactive,–,–,–,inactive
C/C(=C(\CCO)SS/C(CCO)=C(\C)N(C=O)Cc1cnc(C)nc1N)N(C=O)Cc1cnc(C)nc1N,inactive,inactive,inactive,–,inactive,inactive,inactive,inactive,inactive,inactive,inactive,inactive,–,inactive,inactive,inactive,–,–,–,inactive
O=C(O)c1ccc(O)c(O)c1,inactive,inactive,inactive,inactive,–,inactive,inactive,inactive,inactive,inactive,inactive,inactive,inactive,inactive,inactive,–,–,–,–,–
